Assay results as given in paper PMC4336329 (PLoS ONE, 2015).
About 2,200 (0.71%) of roughly 310,000 compounds showed an effect of 50% or more. The effect is printed as a negative number. The entries come from a sample that favours strong results as a whole.

Molecular target: human ether-à-go-go-related gene (hERG) potassium channel (human, UniProt Q12809)
Test: primary screen, population patch clamp on CHO cells stably expressing hERG; higher = less effect of the substance

Chain of human ether-à-go-go-related gene (hERG) potassium channel (Q12809 whole entry, looked up): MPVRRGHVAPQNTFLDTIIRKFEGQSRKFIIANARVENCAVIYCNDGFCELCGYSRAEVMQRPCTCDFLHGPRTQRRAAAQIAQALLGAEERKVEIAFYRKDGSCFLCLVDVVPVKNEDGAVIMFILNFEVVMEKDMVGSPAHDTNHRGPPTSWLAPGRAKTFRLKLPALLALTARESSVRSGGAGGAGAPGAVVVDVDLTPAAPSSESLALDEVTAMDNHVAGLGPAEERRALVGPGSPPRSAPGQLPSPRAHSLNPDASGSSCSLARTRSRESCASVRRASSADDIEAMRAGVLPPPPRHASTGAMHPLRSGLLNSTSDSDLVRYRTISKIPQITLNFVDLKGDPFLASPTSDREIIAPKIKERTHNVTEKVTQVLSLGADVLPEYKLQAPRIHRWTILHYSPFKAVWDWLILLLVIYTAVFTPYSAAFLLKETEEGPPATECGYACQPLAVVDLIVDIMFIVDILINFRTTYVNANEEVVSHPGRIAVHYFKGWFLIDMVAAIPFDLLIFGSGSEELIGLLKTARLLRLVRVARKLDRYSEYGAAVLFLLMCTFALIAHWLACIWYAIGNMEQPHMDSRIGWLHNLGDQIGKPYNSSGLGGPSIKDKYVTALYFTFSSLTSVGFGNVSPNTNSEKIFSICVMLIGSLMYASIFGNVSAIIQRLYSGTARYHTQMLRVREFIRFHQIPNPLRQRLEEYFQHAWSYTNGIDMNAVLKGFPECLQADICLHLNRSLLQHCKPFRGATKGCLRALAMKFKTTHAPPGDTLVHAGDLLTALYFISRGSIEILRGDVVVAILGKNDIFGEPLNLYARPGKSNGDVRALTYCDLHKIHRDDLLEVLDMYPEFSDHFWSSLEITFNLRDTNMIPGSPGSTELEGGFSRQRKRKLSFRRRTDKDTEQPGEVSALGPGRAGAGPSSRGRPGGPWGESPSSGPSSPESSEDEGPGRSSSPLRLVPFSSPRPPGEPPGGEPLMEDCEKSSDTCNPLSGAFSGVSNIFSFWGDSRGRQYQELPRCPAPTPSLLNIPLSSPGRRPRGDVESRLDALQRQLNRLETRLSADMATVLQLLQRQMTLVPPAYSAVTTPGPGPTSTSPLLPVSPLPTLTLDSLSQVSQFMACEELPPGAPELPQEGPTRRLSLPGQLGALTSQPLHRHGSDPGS

SMILES	hERG current change (%, negative = inhibition) at 1uM
COC(=O)C1=C(c2cc3ccccc3s2)C[C@@H]2CC[C@H]1N2C(=O)NCCCOC(C)C	2.84%
COc1cc2[nH]c(=O)n(CCC(=O)NCCCN3CCN(c4ccccc4F)CC3)c(=O)c2cc1OC	0.776%
COc1ccc(NC(=S)N(CCCN2CCCC2)Cc2cccs2)cc1	-7.06%
c1coc(CNc2ncnc3sc4c(c23)CCCCC4)c1	-16%
O=C(Cn1c(C(=O)N2CCN(C3CCCCC3)CC2)cc2sccc21)c1ccccc1	-47.5%
CC(=O)c1cccc(-n2nnnc2SCC(=O)Nc2cc(C)on2)c1	12.1%
Cn1nccc1C(=O)NC1CC(C)(C)Cc2c1cnn2-c1ccc(F)cc1 (stereo not drawn)	-20%
COc1ccc2nc(C)cc(N3CCOCC3)c2c1	7.31%
CCOC(=O)c1csc(NC(C)=O)n1	7.33%
Cc1ccc(NC(=O)CCn2nc(C)cc2C)c(C)c1	8.75%
O=C(CN1CCN(Cc2ccc(Cl)cc2)C1=O)NCCCN1CCOCC1	4.56%
Cc1ccc(NC(=O)CN2C(=O)CCSc3ccc(S(=O)(=O)N4CCCC4)cc32)cc1	19%
Cc1cc(C(=O)N/N=C/c2cccc(Cl)c2Cl)no1	3.36%
NC(=O)CSc1n[nH]c(=O)n1CCc1ccccc1	10.4%
CCC1CCCCN1Cc1nc(Cc2ccccc2Cl)no1 (stereo not drawn)	4.88%
CC(C)CC(=O)N1CCC(N(CCc2ccccc2)Cc2ccccc2)CC1.O=C(O)C(=O)O	7.09%
COc1ccc(C[C@H]2CN3C(=NC[C@H]3Cc3ccccc3)N2CCNC(=O)CCC2CCCCC2)cc1	-49.2%
CCOc1ccc(C(C)=O)cc1CN1C(=O)NC2(CCCCCC2)C1=O	13.5%
Cc1cc(C)c2cc(C(=O)N3CCC(C(=O)c4ccc(F)cc4)CC3)[nH]c2c1	8.43%
CCOCCN1CCN(c2nnc3n2-c2ccc(Cl)cc2C(c2ccccc2Cl)=NC3)CC1.O=CO	-57.6%
CCOC(=O)C1CCN(S(=O)(=O)c2ccc3[nH]c(=O)ccc3c2)CC1	-2.48%

SMILES	hERG current change (%, negative = inhibition) at 1uM
O=C(COc1ccc2ccc(=O)oc2c1)Nc1nccs1	2.46%
Cl.NS(=O)(=O)c1ccc(CCNCc2ccccc2OCc2ccc(Cl)cc2)cc1	-70.5%
CC(C)C(=O)Nc1ccc(C(=O)NNC(=O)NC2CCCCC2)cc1	21.9%
COc1ccc(C(=O)C[n+]2cc(-c3ccc(OC)cc3)n3c2CCCC3)cc1.[Br-]	11.5%
Cc1cc(Nc2cccc([N+](=O)[O-])c2)c2cccc(C)c2n1.Cl	-73.5%
CCCCN(CC)Cc1c(C)[nH]c2c(ccc3ccccc32)c1=O	-49.6%
Clc1ccc(-c2nnc(NCc3ccccc3)c3ccccc23)cc1	4.55%
COc1cccc(-c2nn(-c3ccc(C)cc3)cc2C(=O)NCC2CCCO2)c1 (stereo not drawn)	-0.814%
COc1ccc2[nH]c(CN3CCN(CC(C)C)C(CCO)C3)c(C)c2c1 (stereo not drawn)	5.18%
COc1ccc(C(=O)NC2CCCc3ccccc32)cc1OC1CCN(C(C)=O)CC1 (stereo not drawn)	3.31%
CCc1ccc(CNCc2cccnc2)cc1	9.07%
Cc1[nH]n(-c2ccc([N+](=O)[O-])cc2)c(=O)c1C=NCCN1CCN(C(=O)c2cccc(F)c2)CC1	-78%
Cc1ccc(N2C(=O)/C(=C/N3CCN(C(=O)c4ccco4)CC3)C(=O)NC2=S)cc1C	1.67%
O=C(NNc1ccc(-c2csnn2)cc1)c1ccccc1C(F)(F)F	9.16%
COc1cc(OC)c(CN2CCC(CO)(CCOc3ccccc3)CC2)c(OC)c1	-87.7%
Cc1ccc(CN2CCN(Cc3ccc(-n4cccn4)cc3C)CC2CCO)cc1 (stereo not drawn)	-83.8%
N=c1c(S(=O)(=O)c2ccc(Cl)cc2)cc2c(=O)n3ccccc3nc2n1C1CCCC1	13.9%
O=c1nc2ccccc2c2n1CC(CN1CCN(c3cccc(Cl)c3)CC1)N2 (stereo not drawn)	-38.9%
COc1ccc(CCN(C)CC(O)c2ccccc2)cc1OC.O=C(O)C(=O)O (stereo not drawn)	1.76%
CCOC(=O)c1sc(NC(=O)c2ccc(OC)cc2)nc1C	15.9%
COc1ccc(C(=O)NCC(=O)OCc2ccc(F)cc2Cl)cc1OC	11.2%

SMILES	hERG current change (%, negative = inhibition) at 1uM
CC(C)Oc1ccc(C(=O)OCC(=O)NCCNC(=O)COC(=O)c2ccc(OC(C)C)cc2)cc1	8.62%
CC(C)CCN1CCN(Cc2nc3ccccc3s2)CC1CCO (stereo not drawn)	-8.09%
Cn1c(-c2ccc(F)cc2)cnc1NCc1ccc(C#N)cc1	-22.9%
CCN(CC(=O)NCc1cccs1)C(=O)COc1cccc(C(F)(F)F)c1	-7.5%
O=C(O)CC(c1cccc(O)c1)N1Cc2ccccc2C1=O (stereo not drawn)	12%
CN(C)CCCNC(=O)c1ccc(Cl)c(S(=O)(=O)N2CCCCCC2)c1.Cl	-70%
CCOC(=O)C1=C(CSc2nc(-c3ccccc3)ccc2C#N)OC(N)=C(C#N)C1c1cccnc1 (stereo not drawn)	-6.76%
Cc1cccn2c(=O)c3cc(C(=O)NCc4ccco4)c(=N)n(C4CCCCC4)c3nc12	-84.8%
CC(=O)c1cc(C#N)c(SCc2ccc([N+](=O)[O-])cc2)nc1C	10.4%
O=C(c1ccc2c(c1)OCO2)C1CCCN(Cc2ccc3cccc(F)c3n2)C1 (stereo not drawn)	-81.5%
O=C(Nc1cccc2ccccc12)/C(=C\c1cccc([N+](=O)[O-])c1)NC(=O)c1cccs1	-67.7%
CCOc1ccc(N(CC(=O)NC2CCCCC2)C(=O)CNC(=O)c2ccco2)cc1	-5.99%
O=S(=O)(Nc1cc(F)ccc1F)c1cccc2nsnc12	14.5%
O=C(c1ccc2c(=O)n(CC3CCCO3)c(=S)[nH]c2c1)N1CCN(c2ccccc2)CC1 (stereo not drawn)	3.81%
O=C(/C=C/c1ccc(F)cc1)N1CCCN(C(=O)/C=C/c2ccc(F)cc2)CC1	-84.7%
CCN(CC)CCN1C(=O)Cn2c(C)c(C)c3cccc1c32.O=C(O)C(O)C(O)C(=O)O	-56.1%
CCCCCCn1c(SCCN2CCOCC2)nc2c1c(=O)[nH]c(=O)n2C	-64.1%
Nc1nc(Br)c2ccccc2c1-c1ccccc1	9.58%
Cc1ccc(NC(=O)c2nn(C34CC5CC(CC(C5)C3)C4)cc2[N+](=O)[O-])cc1	-2.47%
Fc1cccc(NC(=S)NNc2ccccc2)c1	10.7%
O=C(COC(=O)CN1C(=O)c2ccccc2C1=O)Nc1cccc(F)c1	5.95%

SMILES	hERG current change (%, negative = inhibition) at 1uM
O=C(NNC(=O)c1ccc(Cl)c(S(=O)(=O)Nc2ccc(Cl)cc2)c1)c1ccc(=O)[nH]c1	14.5%
Cl.Fc1ccc(C(OCCN2CCCC2)c2ccc(Br)cc2)cc1 (stereo not drawn)	-66%
OCCC1CN(Cc2cccn2-c2nccs2)CCN1Cc1ccc(F)c(F)c1 (stereo not drawn)	-85%
CC(NC(=O)c1ccc2c(c1)OCO2)C1CCCO1 (stereo not drawn)	-0.0414%
CCCCN1C(=N)C(CC)(CC)C(=O)NC1=O.Cl	27.4%
Cc1ccc(C(=O)N/C(=C\c2cccs2)C(=O)N2CCN(C)CC2)cc1C	-77.2%
Cc1cccc(/C=N/n2c(-c3ccccn3)n[nH]c2=S)c1	14.4%
CCNC(=O)NC(=O)C(C)N1C(=O)NC(c2ccccc2)(c2ccccc2)C1=O (stereo not drawn)	-2.55%
COc1ccc(CN2CCC(CO)(Cc3cccc(C(F)(F)F)c3)CC2)cc1Cn1cccn1	-35.3%
O=C(Nc1ccc(F)cc1)C1CCN(C(=O)c2ccc([N+](=O)[O-])cc2)CC1	11.5%
O=C(NC1CC1)c1ccc(F)cc1Cl	14.2%
CCN1CCN(C(CNS(=O)(=O)c2ccc(Cl)cc2)c2cccnc2)CC1 (stereo not drawn)	-10.6%
Cc1ccc2c(c1)NC(=O)C(CC(=O)NCCN(CC(C)C)CC(C)C)O2 (stereo not drawn)	0.19%
CC1CCCN(CC(O)COC(c2ccccc2)c2ccccc2)C1 (stereo not drawn)	-15%
Cc1cccc(C)c1NC(=S)NCc1ccncc1	16%
O=C(O)CN1CCN(c2ncc(C(F)(F)F)cc2Cl)CC1	12.6%
O=C(CSc1nc2c(sc3ccccc32)c(=O)n1CCc1ccccc1)NCc1ccco1	2.54%
CSc1ccc(/C=c2\s/c(=C\C(=O)C(C)(C)C)n(CC(=O)NCCC3=CCCCC3)c2=O)cc1	-3.41%
Cc1cccc(C(=O)O/N=C(\N)CS(=O)(=O)c2ccccc2)c1	5.74%
Cc1nc(Nc2ccc3c(c2)OCCO3)c2c(C)c(C)sc2n1	-8.61%
COc1cc(O)oc1C=Nc1ccc(Cl)cc1	10.9%
